From PubChem
Shown are actives, neighbours in structure and some others; about 3.7% of the full set was active somewhere.
BoNT A protease: inhibitors of Botulinum neurotoxin A light chain protease | multiplex microsphere protease substrate cleavage, flow cytometry | inhibition, % at 10 µM | actives 0.17% (n = 360,000) | AID 588499; also: plate controls were buffer without enzyme for full effect and enzyme alone for no effect
MazF activator: activators of E. coli MazEF toxin-antitoxin RNase; FAM/BHQ RNA-DNA oligo cleavage fluorescence, 5 h; activation, % at 20 µM; actives 0.32% (n = 350,000); AID 504720; in the data active = activation above about 50%
Bead autofluor: counter-screen for toxin protease inhibitors: compound fluorescence; actives 3.1% (n = 360,000); AID 624483; compound autofluorescence counterscreen, microsphere flow cytometry; active compounds read high; fluorescence intensity (no concentration beside the values); in the data active = fluorescence intensity above about 16000; inconclusive = no clear call, values can overlap the other calls
BoNT-F LC inh: blocks Botulinum neurotoxin F light chain protease | Multiplex microsphere protease cleavage assay, flow cytometry | actives 0.22% (n = 360,000) | inhibition, % at 10 µM; in the data active = inhibition above about 35%, passing the limit was not always enough; inconclusive = no clear call, values can overlap the other calls; also: plate controls were buffer without enzyme for full effect and enzyme alone for no effect
Anthrax LF inh2: blocks Bacillus anthracis lethal factor protease; P15917; multiplex microsphere protease cleavage assay, LF; inhibition, % at 10 µM; actives 0.12% (n = 360,000); also: plate controls were buffer without enzyme for full effect and enzyme alone for no effect
Target sequence (P15917 whole entry, looked up): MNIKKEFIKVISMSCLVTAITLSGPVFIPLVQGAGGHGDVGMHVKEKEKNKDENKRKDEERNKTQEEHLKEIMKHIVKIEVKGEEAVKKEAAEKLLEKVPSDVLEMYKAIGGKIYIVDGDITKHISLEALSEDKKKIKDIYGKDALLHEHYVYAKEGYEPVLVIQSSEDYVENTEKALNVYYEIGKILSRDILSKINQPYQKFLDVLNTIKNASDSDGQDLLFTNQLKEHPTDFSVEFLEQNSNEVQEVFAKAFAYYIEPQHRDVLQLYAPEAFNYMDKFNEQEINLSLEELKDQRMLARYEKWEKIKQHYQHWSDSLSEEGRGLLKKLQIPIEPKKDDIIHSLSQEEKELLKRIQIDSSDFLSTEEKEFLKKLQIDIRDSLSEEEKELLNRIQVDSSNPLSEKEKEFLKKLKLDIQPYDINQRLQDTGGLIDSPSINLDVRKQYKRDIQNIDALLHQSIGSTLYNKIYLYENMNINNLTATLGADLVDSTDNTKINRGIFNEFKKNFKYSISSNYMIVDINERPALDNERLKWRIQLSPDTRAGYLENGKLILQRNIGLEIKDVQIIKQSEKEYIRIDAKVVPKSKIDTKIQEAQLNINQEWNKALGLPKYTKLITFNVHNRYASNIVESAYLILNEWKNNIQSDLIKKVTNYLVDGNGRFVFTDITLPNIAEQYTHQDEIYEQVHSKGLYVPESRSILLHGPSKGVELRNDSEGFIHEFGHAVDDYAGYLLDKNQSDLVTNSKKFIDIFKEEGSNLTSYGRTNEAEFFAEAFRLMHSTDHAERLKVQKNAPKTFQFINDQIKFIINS
Starred values were filed as active, the others as inactive; ? = inconclusive; . = no result given. Rule as the data show it, unless noted: active = inhibition above about 30%; inconclusive = no clear call, values can overlap the other calls; inactive = below that.

SMILES	BoNT A protease	MazF activator	Bead autofluor	BoNT-F LC inh	Anthrax LF inh2
c1ccc(-n2nnnc2Sc2n[nH]c(-c3ccncc3)n2)cc1	-3	0	24881*	-6	-2
CCn1c2ccccc2c2cc(NC(=O)c3cc(C)on3)ccc21	1	-3	4612	-3	-3
CCN1C[C@@H]2[C@@H]3C(=O)N(Cc4ccccc4)C(=O)[C@@H]3[C@](C)(C1=O)N2C(=O)c1ccccc1	0	8	3969	-1	-1
COC(=O)CSc1nc(C)cc(C)n1	-1	5	4901	-4	-3
NC(=O)c1c(-c2ccccc2)oc2ccc(O)cc12	0	-4	22271*	4	-1
COc1ccc(CCNC(=O)Cn2cnc3ccccc3c2=O)cc1OC	1	-5	2037	2	3
COc1ccc(C2=NO[C@@H]3C(=O)N(c4c(C)cccc4C)C(=O)[C@H]23)cc1OC	?	0	22305*	0	-2
Cc1ccc(Nc2nc3ccccc3n3nnnc23)cc1	0	-3	4022	-6	-6
CCOP(=O)(OCC)c1nc(-c2cccc3ccccc23)oc1NCc1ccccc1	-5	-4	17554*	-9	-5
CC(=O)Nc1cncc(-c2ccccc2N(C)C)n1	0	.	3531	3	-6
O=C(c1ccccc1)n1c(=O)c(F)cn(COCCBr)c1=O	1	8	3977	-5	8
O=C1c2ccccc2C(=O)N1CCCCN(C(=O)c1cccc([N+](=O)[O-])c1)c1ccc(Cl)cc1	-3	4	20654*	-6	0
CCCCN1C2=C(C(=O)CCC2)C(c2ccc(Cl)c(Cl)c2)C2=C1c1ccccc1C2=O (configuration not stated)	2	60*	5076	-24	-7
CCOC(=O)C1(C)CCCN(C(=O)CCc2ccccc2)C1 (configuration not stated)	0	.	3749	0	-1
Cc1sc(NC(=S)NC(=O)c2ccccc2)c(C#N)c1C	0	34	4166	8	1
C[C@H](CO)N1C[C@H](C)[C@@H](CN(C)C(=O)Nc2ccc3c(c2)OCO3)Oc2ccc(NC(=O)NC3CCCCC3)cc2C1=O	0	4	4023	-1	-1
CC(C)(C)C(=O)OCc1ccc(C2=CC(=O)CC(C)(C)C2=O)cc1	0	7	3657	-3	7
O=C(CCS(=O)(=O)c1ccc(Cl)cc1)N1CCN(c2ccc(F)cc2)CC1	.	-11	.	.	.
Cc1c(CCC(=O)O)c(=O)oc2cc(OCc3cccc(Cl)c3)ccc12	0	-9	3151	40*	4
NC(=O)CSc1nnc(Cc2cccs2)n1C1CCCCC1	2	1	19288*	0	3
CCOc1cc(NC(=S)NCCCN2CCOCC2)c(OCC)cc1NC(=O)CC(C)C	-1	-6	22374*	-4	-1
O=C(Nc1nnc(COc2ccccc2)s1)C1CCN(S(=O)(=O)c2ccc(Cl)cc2)CC1	0	10	23493*	0	-3
O=C(Nc1ccc(O)cc1)c1cc(S(=O)(=O)N2CCCC2)ccc1Cl	6	10	20180*	10	0
O=C1c2cccc3c([N+](=O)[O-])ccc(c23)C(=O)N1c1ccccn1	2	13	2295	12	2
COc1ccc(OCC(=O)NCc2nc(-c3ccccc3)no2)cc1	0	-7	3825	-5	-7
SMILES	BoNT A protease	MazF activator	Bead autofluor	BoNT-F LC inh	Anthrax LF inh2
COc1cc(CCNC2=CC(=O)c3ncccc3C2=O)ccc1O	-1	11	3136	-21	-12
Cc1cc(C)nc(NC(=O)CSc2nc3ccccc3s2)n1	?	8	15488	5	1
CC(=O)N1CCN(C2=NC(=O)C(=C3CCCCC3)S2)CC1	0	-2	2410	-2	-3
Cn1c(=O)c2c(nc(NCC3CCCO3)n2C)n(C)c1=O (configuration not stated)	1	6	8209	-7	5
Cc1ccc(-c2noc(CSc3nnc(-c4ccncc4)n3-c3ccc(C)cc3)n2)cc1	-7	2	24919*	-11	0
O=C(NCCc1ccc(F)cc1)c1cccc2c1C(=O)c1ccc(N3CCC(Cc4ccccc4)CC3)cc1S2(=O)=O	22	-425	8857	30	41*
C=CCn1c(SCC(=O)Nc2ccc3c(c2)OCO3)nnc1-c1ccccc1	-1	0	3769	2	-1
CC(C)(C)c1ccc(-c2n[nH]c(=S)n2C2CCCC2)cc1	?	-3	22762*	0	-4
CC(=O)N1CCc2[nH]c3ccccc3c2C1	-2	1	17082*	-5	-3
O=C(CSc1nc(-c2ccccc2)c(-c2ccccc2)o1)Nc1nnc(-c2ccccc2)s1	1	-2	22803*	-2	-2
O=C(CN1C(=O)NC2(CCCCCC2)C1=O)NCc1ccc(Cl)cc1	.	-1	.	.	.
C=CCNC(=O)CN1C(=O)CSc2ccc(S(=O)(=O)N3CCOCC3)cc21	0	2	3521	3	-4
O=C1CCc2cc(S(=O)(=O)N3CCN(c4cccc(Cl)c4)CC3)ccc2N1	11	3	17938*	10	3
